# High-throughput results: PubChem BioAssay, several laboratories
# Bead autofluor: compound fluorescence in toxin protease inhibitor counterscreen; compound autofluorescence counterscreen, microsphere flow cytometry; stronger effect = higher value; fluorescence intensity (no concentration beside the values); hit rate 3.1% among 360,000; AID 624483; in the data active = fluorescence intensity above about 16000; inconclusive = no clear call, values can overlap the other calls
# BoNT F protease: blocks Botulinum neurotoxin F light chain protease | hit rate 0.22% among 360,000 | Multiplex microsphere protease cleavage assay, flow cytometry | inhibition, % at 10 µM; in the data active = inhibition above about 35%, passing the limit was not always enough; inconclusive = no clear call, values can overlap the other calls; also: plate controls were buffer without enzyme for full effect and enzyme alone for no effect
# SSB-PriA inh: blocks PriA binding to SSB C-terminal tail. hit rate 0.6% among 430,000. AID 1272365. AlphaScreen SSBct-PriA binding, biotinylated peptide. inhibition, % at 33 µM; in the data active = inhibition mostly above about 37%, no sharp cut-off; inactive = mostly below about 20%;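 also: plate controls were negative control peptide for no effect and reference peptide for full effect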
# BoNT-A LC inh2: inhibitors of Botulinum neurotoxin A light chain protease | multiplex microsphere protease substrate cleavage, flow cytometry | inhibition, % at 10 µM | hit rate 0.17% among 360,000; also: plate controls were buffer without enzyme for full effect and enzyme alone for no effect
# Anthrax LF prot: blocks Bacillus anthracis lethal factor protease. multiplex microsphere protease cleavage assay, LF. inhibition, % at 10 µM. AID 588501. hit rate 0.12% among 360,000; also: plate controls were buffer without enzyme for full effect and enzyme alone for no effect
# Target sequence (P15917 whole entry, looked up): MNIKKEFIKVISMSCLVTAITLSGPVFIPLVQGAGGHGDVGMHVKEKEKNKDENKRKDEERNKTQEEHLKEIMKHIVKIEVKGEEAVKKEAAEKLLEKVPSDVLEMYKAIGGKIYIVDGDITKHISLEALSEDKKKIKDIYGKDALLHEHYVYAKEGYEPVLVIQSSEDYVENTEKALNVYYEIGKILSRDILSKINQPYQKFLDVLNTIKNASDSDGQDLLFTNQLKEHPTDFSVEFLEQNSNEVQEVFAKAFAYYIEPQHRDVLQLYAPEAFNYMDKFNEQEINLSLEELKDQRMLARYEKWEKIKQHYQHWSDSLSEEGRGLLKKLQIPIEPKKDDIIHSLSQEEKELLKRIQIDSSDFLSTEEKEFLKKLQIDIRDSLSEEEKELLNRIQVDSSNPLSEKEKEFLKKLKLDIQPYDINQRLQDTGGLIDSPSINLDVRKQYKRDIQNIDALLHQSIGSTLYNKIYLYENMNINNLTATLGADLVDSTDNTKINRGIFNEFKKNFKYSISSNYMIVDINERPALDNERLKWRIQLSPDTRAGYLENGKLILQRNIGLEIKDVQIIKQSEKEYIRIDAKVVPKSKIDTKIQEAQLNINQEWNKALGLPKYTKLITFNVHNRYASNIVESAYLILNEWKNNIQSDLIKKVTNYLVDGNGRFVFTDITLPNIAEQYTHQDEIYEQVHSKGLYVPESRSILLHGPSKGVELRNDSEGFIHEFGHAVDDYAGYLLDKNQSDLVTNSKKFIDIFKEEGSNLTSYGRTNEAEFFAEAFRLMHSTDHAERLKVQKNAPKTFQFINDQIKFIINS
# * hit, by the source's call; ? = inconclusive; / = no result given. Compounds with a hit are over-represented: about 3.1% of the library has one in this group of screens. Rule as the data show it, unless noted: active = inhibition above about 30%; inconclusive = no clear call, values can overlap the other calls; inactive = below that.
SMILES,Bead autofluor,BoNT F protease,SSB-PriA inh,BoNT-A LC inh2,Anthrax LF prot
O=C1C2C3C=CC(C3=C(c3ccccc3)c3ccccc3)C2C(=O)N1CCO (stereo unspecified),16812*,0,12,-1,-1
CC(C)c1ccc(NC(=O)CSc2nnc(-c3ccccn3)n2C)cc1,9510,17,-3,0,8
COc1ccc(CCNC(=O)C2CCCN(c3ccc(-c4ccc(F)cc4)nn3)C2)cc1OC (stereo unspecified),/,/,-9,/,/
CCOc1ccc2ccccc2c1C=NNC(=O)c1ccncc1,/,/,-12,/,/
c1ccc(OCCCCN2CCOCC2)cc1,16576*,1,-5,-1,-2
O=c1cc(/C=C/c2ccccc2)oc2ccccc12,22100*,6,-3,?,1
CC1=C(C(=O)Nc2cccnc2)C(c2ccncc2)n2nnnc2N1 (stereo unspecified),19936*,-2,-24,?,2
CN(C(=O)c1ccno1)c1nnc(-c2ccccn2)s1,3784,-4,42*,-1,3
O=S(=O)(c1cccc(-c2nnc(-c3cccnc3)o2)c1)N1CCCCC1,19643*,1,-7,?,0
CN1CCN(NC(=O)c2cc([N+](=O)[O-])cc([N+](=O)[O-])c2)CC1,18837*,-2,-6,2,1
CC1CN(c2oc(-c3cccs3)nc2C#N)CC(C)O1 (stereo unspecified),2406,-7,2,0,0
COc1cccc(NC(=O)N(CCCN2CCOCC2)C(C)c2cc3cccc(OC)c3o2)c1 (stereo unspecified),2656,-1,6,0,-4
Cc1oc(-c2cc(Cl)cc(Cl)c2)cc1C(=O)NCCc1ccccc1,1974,-1,-5,-1,-3
CCCCCOc1ccc(NC(=O)C2OC3OC(C)(C)OC3C3OC(C)(C)OC23)cc1 (stereo unspecified),2407,-3,1,0,-2
COCCC1CCCCN1C(=O)c1cc(COc2ccc(-n3cncn3)cc2)on1 (stereo unspecified),35235*,-303,-7,-170,-44
O=C(CCCSc1ccc(NC(=O)c2ccco2)nn1)Nc1ccccn1,/,/,-12,/,/
CON(C)C(=O)C1CCNCC1,/,/,-7,/,/
COc1ccc(CNC(=O)NC[C@@H](c2ccsc2)N2CCN(C)CC2)cc1OC,/,/,-7,/,/
CCN(c1ccccc1)S(=O)(=O)c1ccc(OC)c(OC)c1,11560,-6,-14,0,-1
CCCN1CCCc2cc(CCNS(=O)(=O)c3ccc(Cl)cc3)ccc21,/,/,62*,/,/
Cc1ccc(C(=O)C2CCN(CC(=O)Nc3ccc4c(c3)OCCO4)CC2)cc1,23981*,-3,3,1,0
CC(C)(C)c1ccc(NC(=O)c2ccccc2)c([N+](=O)[O-])c1,2446,-6,59*,0,0
COc1ccc(C(=O)CSc2n[nH]c(-c3ccco3)n2)cc1,17016*,-2,-13,-1,-1
Cc1cc(C(=O)Nc2nc(C(=O)NCCn3nc(-c4ccco4)ccc3=O)co2)no1,/,/,-13,/,/
N#Cc1c2c(nc(N)c1-c1ccccc1)CCCCC2,2670,5,-1,0,1
SMILES,Bead autofluor,BoNT F protease,SSB-PriA inh,BoNT-A LC inh2,Anthrax LF prot
COc1ccc(CC(=O)Nc2cc(-c3cccs3)nn2-c2nc(C)c(C)c(=O)[nH]2)cc1,/,/,-22,/,/
CCOC(=O)c1c(C)[nH]c(C(=O)COC(=O)COc2ccccc2C)c1C,2053,-3,-8,0,0
COc1ccc(-c2csc3c(=O)n(Cc4cccc(C(F)(F)F)c4)cnc23)cc1,/,/,-10,/,/
Cc1ccccc1N(CC(=O)NC1CCCC1)C(=O)C1(C)CC(=O)N=C2C=CC=CN21 (stereo unspecified),4045,-4,7,0,-2
CN(C)c1ccc(C=C2C=CC=C2)cc1,3905,-8,41*,-1,-7
Cc1ccc2c(c1)c1cccc3c1n2CCN3CCC(N)=O,2280,-26,58*,0,-8
O=C(CSc1n[nH]c(-c2ccccn2)n1)N1c2ccccc2Sc2ccccc21,/,/,58,/,/
O=C(O)c1ccccc1-c1ccccc1C(=O)NCCCO,20852*,1,-18,?,2
CCCCOC(=O)C1=C(C)Nc2ncnn2C1c1cccc(OC)c1 (stereo unspecified),23328*,3,-4,0,2
COc1cccc(CN(CC(=O)NCC2CCCO2)C(=O)CNS(=O)(=O)c2ccccc2)c1 (stereo unspecified),16841*,-2,-14,-2,-1
NC(=O)Cc1csc(NC(=O)c2cc(N3CCCCC3)ncn2)n1,/,/,-5,/,/
CCNc1nc(C)cc(NCCNC(=O)Cc2ccc(F)cc2)n1,/,/,-6,/,/
COC(=O)c1ccc2c(=O)n(CCC(=O)NCCCN3CCOCC3)c(=S)[nH]c2c1,/,/,5,/,/
COc1ccc(N2CCN(Cc3nc4ccsc4c(=O)[nH]3)CC2)cc1,20654*,-2,-1,0,-1
CCc1cccc(NC(=O)CCc2nc(-c3cccs3)no2)c1,5753,-9,-31,0,-4
CC1CN(S(=O)(=O)c2cccc(C(=O)Nc3ccc(N4CCCCC4)cc3)c2)CC(C)O1 (stereo unspecified),3605,1,/,0,0
O=C1c2cccc(NCCCNCCO)c2C(=O)c2cccc(NCCCNCCO)c21,2093,-102,87,30*,-56
CC(=O)c1cc(NC(=O)c2cccc(C(F)(F)F)c2)c(=O)oc1/C=C/N(C)C,23755*,-12,-11,?,-1
O=C(Nc1nc(-c2cc3ccccc3oc2=O)cs1)c1cccc(N2C(=O)CCC2=O)c1,/,/,-4,/,/
O=S(=O)(NCC(c1ccco1)S(=O)(=O)c1cccs1)c1ccc2c(c1)OCCO2 (stereo unspecified),/,/,9,/,/
O=C(c1cccs1)N(C(=O)c1cccs1)c1ccc(Br)cn1,22230*,1,-18,2,0
CC(=O)N(C(C)=O)c1c(N2CCOCC2)c2ccccc2oc1=O,21404*,6,-3,4,-4
O=C(NC[C@H](O)c1csc2ccccc12)c1ccsc1,/,/,-23,/,/
Cc1nc(-n2cccc2)sc1C(=O)NC1CC(O)C(CO)C1 (stereo unspecified),/,/,-9,/,/
COCCOC(=O)c1c(C)n(C)c2ccc(OC(=O)c3ccco3)cc12,22026*,2,-16,?,-4
SMILES,Bead autofluor,BoNT F protease,SSB-PriA inh,BoNT-A LC inh2,Anthrax LF prot
O=C(CSCc1cnn(-c2ccccc2)c1-n1cccc1)N1CCN(Cc2ccccc2)CC1,18611*,8,12,?,-3
CCOc1cc(C2C3=C(CCCC3=O)Nc3nc(C(=O)OC)nn32)ccc1OC (stereo unspecified),22585*,1,1,1,-1
CCCCCCCCCS(=O)(=O)N/N=C/c1cccc([N+](=O)[O-])c1,19668*,1,/,3,-2
Cc1cccc(-c2nc(CSCC(=O)N3CCN(c4ccccn4)CC3)c(C)o2)c1,16627*,-7,4,-1,-5
CCCCOC(=O)Nc1cccc(Cl)c1C,21233*,-4,-22,-2,-3
Cn1nc(C(=O)Nc2ccccc2C(F)(F)F)ccc1=O,/,/,-2,/,/
C=CCn1c(SCC)nc2sc3c(c2c1=O)CCc1ccccc1-3,17250*,-5,-8,-2,-1
O=C(Nc1ccc2c(c1)OCO2)N1CCn2cccc2[C@H]1c1ccc(F)c(F)c1,/,/,33*,/,/
